The text below walks through data of PubChem BioAssay AID1347076 (National Center for Advancing Translational Sciences (NCATS), 2019).

SMILES strings stand for the structures. The campaign covered roughly 400,000 compounds. About 13,000 (3.2%) were called active. Inconclusive results (about 18%) are left out. This is one part of a sample in which actives are shown more often than they occur. Unmarked numbers belong to inactive results. Calls come from the whole dose curve; as a rule, active = well fitted cell-killing curve with a large enough effect; inconclusive = small, poorly fitted or top-dose-only effect, or effect the other way; inactive = flat fitted curve, though single readings scatter.
% is set by controls: 0 for no effect and ±100 for the full control effect; potency is the fitted concentration of half-maximal effect.

This test in a line: qHTS assay for MDR1-selective chemotherapeutics: Primary screen using the drug-selected MDR subline cells KB-V1. Note: nearly all actives have a fitted effect of over 60% in size. The following applies: KB-V1 MDR cells viability, CellTiter-Glo, 72 h; series mostly up to 46.1 µM; activity change, negative = cytotoxicity: at the top concentration. The method in brief:
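Following 72 h at 37 degrees C with compound, KB-V1 cell viability was read by CellTiter-Glo luminescence, medium being phenol-red-free DMEM plus 10% FBS; concentration-response parameters came from normalized, curve-fitted qHTS data.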
Regarding `CC(C)Oc1ccc(CCc2nnc(SCC(=O)O)n2-c2ccccc2)cc1`, the “activity change, negative = cytotoxicity” value is 13.3%.
With `CCn1c(COc2c(C)cccc2C)nnc1SCc1nc2ccccc2c(=O)[nH]1`, the “activity change, negative = cytotoxicity” value is -6.81%.
As for `Cc1cc(C(=O)CSc2nc(N)cc(=O)[nH]2)c(C)n1Cc1ccco1`, the “activity change, negative = cytotoxicity” value is -15.7%.
Take `CCOC(=O)C1CCCN(C(=O)c2ccc(C)c(F)c2)CC1` (configuration not stated): the “activity change, negative = cytotoxicity” value is 2.89%.
Turning to `O=c1cc(CCl)nc2scc(-c3ccccc3)n12`, the “activity change, negative = cytotoxicity” value was -0.12%.
In the case of `O=C(CC1CCCCC1)NCc1ccccc1`, the “activity change, negative = cytotoxicity” value was -3.84%.
In the case of `C=CCNC(=O)c1ccc2nc(-c3ccco3)c(-c3ccco3)nc2c1`, the “activity change, negative = cytotoxicity” value is -3.16%.
Same read-out and setting: to `O=C(Nc1ccccn1)C1CCN(S(=O)(=O)c2ccc3c(c2)OCCO3)CC1` belongs -5.52%.
For `COc1ccc(-c2coc3c(C(=O)NC(C)C)cccc23)c(C)c1`, the “activity change, negative = cytotoxicity” value was -5.97%.
Turning to `Cc1cccc(-n2ncc(C(=O)N3CCN(c4ccc(Cl)cc4)CC3)c2C2CCN(C(=O)OC(C)(C)C)CC2)c1`, the “activity change, negative = cytotoxicity” value was -29.7%.
Consider `CC1CCN(C(=O)CSc2nnc(-c3ccco3)n2N)CC1`, for which the “activity change, negative = cytotoxicity” value is 0%.
For `O=C(NCCCN1CCOCC1)c1ccc(N2CCCC2)c([N+](=O)[O-])c1`, the “activity change, negative = cytotoxicity” value is -11.8%.
On to `CCOC(=O)c1c(NC(=O)Cn2nc(C(F)(F)F)cc2C)sc2c1CCC2`, for which the Potency was 20.6 µM (active).
As to `O=C(NC1C2CC3CC(C2)CC1C3)c1ccc(N2CCNCC2)c([N+](=O)[O-])c1` (configuration not stated), the “activity change, negative = cytotoxicity” value is -24.8%.
With `Cc1ccc(OCCOc2cccc(/C=N/NC(N)=O)c2)cc1`, the “activity change, negative = cytotoxicity” value is 1.37%.
In the case of `Cc1cccc2nc(CSc3nc4[nH]ncc4c(=O)n3-c3cccc(Cl)c3)cc(=O)n12`, the Potency was 23.1 µM (active).
For the molecule `CCn1c(Cc2ccccc2)nnc1SCC(=O)Nc1ccccc1`, the Potency is 20.6 µM (active).
`Cc1ccc(NC(=O)CSc2nc(CSc3ccc(C)cc3)cc(=O)[nH]2)cc1`: the “activity change, negative = cytotoxicity” value was -17.7%.
Turning to `C[C@@H]1CN([C@@H](C)CO)S(=O)(=O)c2ccc(C#Cc3cccc(F)c3)cc2O[C@H]1CN(C)S(=O)(=O)c1cn(C)cn1`, the “activity change, negative = cytotoxicity” value is 9.43%.
Turning to `O=S1(=O)CC(N2CCC(Cc3ccccc3)CC2)CN1Cc1ccccc1` (configuration not stated), the “activity change, negative = cytotoxicity” value was 4.54%.
Consider `CCN1CCCC1CNC(=O)c1ccc2c(c1)NC(=O)/C(=C\c1ccccc1F)S2` (configuration not stated), for which the “activity change, negative = cytotoxicity” value is -4.63%.
Regarding `CCCC(=O)N1CCC1(C)C(=O)NCc1ccc(C(C)C)cc1` (configuration not stated), the “activity change, negative = cytotoxicity” value was 5.11%.
With `COC(=O)c1c(NC(=O)COC(=O)[C@@H](NS(=O)(=O)c2ccccc2)C(C)C)sc2c1CCC2`, the Potency was 14.6 µM (active).
As for `Cc1cccc(C)c1N1CCN(S(=O)(=O)N2CCOCC2)CC1`, the Potency is 16.4 µM (active).
As for `COc1cc2nc(Cl)nc(NCCO)c2cc1OC`, the “activity change, negative = cytotoxicity” value is -1.83%.
For `COc1cc(OC)cc(C(=O)N[C@H](C(=O)Nc2nc3ccccc3[nH]2)C(C)C)c1`, the Potency is 14.6 µM (active).
As to `CCOc1ccc(S(=O)(=O)N(CC(=O)O)c2ccccc2)cc1`, the “activity change, negative = cytotoxicity” value is 10.4%.
The same measure, in the same setting: to `O=C(Nc1nnc([C@H]2C[C@H](O)[C@@H](CO)O2)s1)c1cccc(Cl)c1` belongs 16.6%.
With `CC1(C(=O)NCc2ccccc2)CSCC(=O)N1CCCn1ccnc1` (configuration not stated), the “activity change, negative = cytotoxicity” value is -1.64%.
On the same count and under the same terms, to `O=C(CC1C(=O)N(c2ccccc2)C(=O)N1CCc1cccs1)Nc1ccc(F)cc1` (configuration not stated) belongs -0.0357%.
Regarding `CCCCN1C[C@H](c2ccc(Br)cc2)[C@@H](CC(=O)Nc2ccc(Br)cc2)C1=O`, the “activity change, negative = cytotoxicity” value is -4.39%.
On to `Cc1cc(O)ccc1-c1cc(C(=O)NCc2cc(C(F)(F)F)cc(C(F)(F)F)c2)[nH]n1`, for which the “activity change, negative = cytotoxicity” value is 7.22%.
As to `CN(C)/C=C/c1c(C#N)c(=O)ncn1Cc1ccccc1`, the “activity change, negative = cytotoxicity” value was -13.6%.
For the molecule `CCc1c(-c2ccc(F)cc2)ncn1Cc1cccc(-c2ccccc2)c1`, the Potency was 23.1 µM (active).
With `COc1ccc(N)cc1NC(=O)CN1CCOCC1`, the “activity change, negative = cytotoxicity” value is 16.4%.
Turning to `Cc1ccc(S(=O)(=O)/N=C2\C=C(NS(=O)(=O)c3ccc(C)cc3)C(=O)c3ccccc32)cc1`, the “activity change, negative = cytotoxicity” value is -17%.
For `O=C(CSc1ccccc1)Nc1cc(Cl)ccc1Oc1ccccc1`, the Potency is 18.4 µM (active).
On to `Cc1ccc(NC(=O)CC2C(=O)N(Cc3ccccc3)C(=S)N2NC(=O)c2cccc(F)c2)c(C)c1` (configuration not stated), for which the Potency is 4.11 µM (active).
Turning to `O=C(NCCC1CCCCN1S(=O)(=O)c1cccs1)C(=O)Nc1ccc(F)cc1F` (configuration not stated), the Potency was 14.6 µM (active).
Consider `CC(C)CC(COCc1ccc(Cl)cc1)N1CCN(C(=O)c2ccc(C(F)(F)F)cc2)CCC1=O` (configuration not stated), for which the Potency is 20.6 µM (active).
Take `C=CCc1ccc(OCCOc2cccc(/C=N/n3cnnc3)c2)c(OC)c1`: the “activity change, negative = cytotoxicity” value is -18.5%.
Consider `CSCCC(C(=O)NC(C)(C)C)n1c(-c2ccccc2)nc2ccccc21` (configuration not stated), for which the “activity change, negative = cytotoxicity” value is -25.2%.
`CC1=C(C(=O)N2CCOCC2)CC(CC(=O)NCc2cccs2)C(=O)N1CCCN1CCCC1=O` (configuration not stated): the “activity change, negative = cytotoxicity” value is -2.21%.
For `Cc1c(Cl)cnc(NC(=O)COC(=O)c2ccc(S(=O)(=O)NCc3ccco3)cc2)c1Cl`, the “activity change, negative = cytotoxicity” value is -7.05%.
With `COc1cccc(-c2cc3nc(NCCOc4ccccc4Cl)n(C)c(=O)c3s2)c1`, the “activity change, negative = cytotoxicity” value is 0.524%.
As for `O=C(NCCN1CCOCC1)c1ccc2c(c1)N(Cc1ccc(Cl)cc1)CCS2`, the “activity change, negative = cytotoxicity” value is 2.02%.
As to `O=C1NC[C@@H](CCCCN2CCN(CCc3ccc(O)cc3)C(=O)C2=O)N(CC2CCCCC2)C1=O`, the “activity change, negative = cytotoxicity” value was -1.26%.
As to `COc1ccc(C2CC(c3cccs3)=NN2C(=O)CCC(=O)O)cc1OC` (configuration not stated), the “activity change, negative = cytotoxicity” value was 13.5%.
Take `O=C(/C=C/[C@H]1O[C@@H](n2cnc3c(NC(=O)c4ccccc4)ncnc32)[C@H](O)[C@@H]1O)NCc1ccccc1`: the “activity change, negative = cytotoxicity” value was -15.7%.
Take `COc1ccc(NC(=O)C2Cc3c(-c4ccc5c(c4)OCO5)ccnc3O2)cn1` (configuration not stated): the Potency was 20.6 µM (active).
On to `CC(=O)c1sc(N2C(=O)c3oc4ccccc4c(=O)c3C2c2ccc(C)cc2)nc1C` (configuration not stated), for which the “activity change, negative = cytotoxicity” value is 25%.
On to `Cc1nn(Cc2ccc(Cl)cc2)c(Cl)c1/C=N/NC(=O)CNc1ccccc1F`, for which the Potency is 3.26 µM (active).
`COc1cc(OC)cc(C(=O)N[C@H](C(=O)NNC(=O)c2ccc(Br)cc2)C(C)C)c1`: the “activity change, negative = cytotoxicity” value was -1.18%.
Turning to `CCCOc1ccc(F)cc1-c1cc(C(=O)Nc2ccc(F)cc2)[nH]n1`, the “activity change, negative = cytotoxicity” value was -21.7%.
As to `CCn1cc2nc(SCc3cccc(F)c3)n(CCc3ccccc3)c(=O)c2n1`, the “activity change, negative = cytotoxicity” value is -1.77%.
As for `COc1ccc(-n2c(SCC(N)=O)nc3c(oc4ccccc43)c2=O)cc1`, the “activity change, negative = cytotoxicity” value is 0%.
With `COc1ccc(CCNC(=O)COC(=O)Cc2ccccc2F)cc1`, the “activity change, negative = cytotoxicity” value was 0%.
